From PubChem BioAssay (EPA / NIEHS)
Activity calls are given as the source filed them. Rule for the calls: active = hit-call score of the fitted dose curve at least 0.9, where 1 is the maximum; inactive = score below 0.9.

Assay: Tanguay_ZF_120hpf_DP24: Oregon State University Tanguay Lab 24 Hour Post-fertilization zebrafish Assay for Delayed Development (AID 2284390)
Procedure: Tanguay_ZF_120hpf is a whole embryo, multiplexed endpoint assay using zebrafish larvae exposed for 120 hours post fertilization on a 96-well plate.Tanguay_ZF_120hpf_DP24 is […] measured or calculated from the Tanguay_ZF_120hpf assay. It is designed to make measurements of zebrafish development as detected with brightfield microscopy of developing zebrafish embryos.Data from the assay component Tanguay_ZF_120hpf_DP24 was analyzed into 1 assay endpoints. This assay endpoint, Tanguay_ZF_120hpf_DP24, was analyzed in the positive analysis fitting direction relative to DMSO as the negative control and baseline of activity. Using a type of morphology reporter, gain-of-signal activity can be used to understand changes in developmentals as they relate to the whole embryo. To generalize the intended target to other relatable targets, this assay endpoint is annotated to the zebrafish development intended target family, where the subfamily is embryonic morphogenesis.
Zebrafish husbandry: Tropical 5D wild-type adult zebrafish were housed in at an approximate density of 1000 per 100 gallon tank at the Sinnhuber Aquatic Research Laboratory, Oregon State University, Corvallis, OR. Each tank was kept at standard laboratory conditions of 28C on a 14-h light/10-h dark photoperiod in fish water consisting of reverse osmosis water supplemented with a commercially available salt (Instant Ocean). Spawning funnels were placed into the tanks the night prior, and embryos were collected and staged. To increase bioavailability, the chorion was enzymatically removed using pronase (63.6mg/ml, >/= 3.5U/mg, Sigma-Aldrich: P5147) at 4 hours post fertilization (hpf) using a custom automated dechorionator.Chemical exposures: Six hpf dechorionated embryos were placed 1 embryo per well in a 96-well plate prefilled with 90 ul of EM using automated embryo placement systems (AEPS). Ten microliters of each row of dilution plate 2 was added to 2 exposure plates. The final DMSO concentration used was 0.64% (vol/vol). Thirty-two embryos were also exposed to 5uM trimethyltin chloride (positive control). Plates were sealed to prevent evaporation and foil covered to reduce light exposure and kept in a 28C incubator. Embryos were statically exposed until 120 hpf. At 24 hpf, embryos were assessed for photomotor response using a custom photomotor response analysis tool (PRAT) and for developmental toxicity endpoints (MO24: mortality at 24 hpf, DP: developmental progression, SM: spontaneous movement, and NC: notochord distortion). At 120 hpf, locomotor activity was measured using Viewpoint Zebralab and assessed for 13 endpoints. Zebrafish acquisition and analysis program (ZAAP), a custom program designed to inventory, acquire, and manage zebrafish data, was used to collect developmental endpoints as either present or absent (i.e., binary responses were recorded). If mortality occurred for an embryo (at either 24 or 120 hpf), the non-mortality endpoints were not measured.

Row | SMILES | AC50 | outcome
1 | OCC(F)(F)OC(F)(F)C(F)(F)OC(F)(F)C(F)(F)OC(F)(F)CO | 33.3 µM (active) | –
2 | OCC(F)(F)OC(F)(F)C(F)(F)OC(F)(F)C(F)(F)OC(F)(F)F | – | inactive
3 | O=S(=O)(F)C(F)(F)C(F)(F)C(F)(F)C(F)(F)C(F)(F)C(F)(F)C(F)(F)C(F)(F)F | – | inactive
4 | COC(=O)C(F)(F)C(F)(F)OC(F)(C(F)(F)F)C(F)(F)OC(F)=C(F)F (centres undefined) | – | inactive
5 | OCC(F)(F)OC(F)(F)C(F)(F)OC(F)(F)CO | – | inactive
6 | C=CC(=O)OCC(F)(F)C(F)F | 45.3 µM (active) | –
7 | O=C(O)C(F)(F)OC(F)(F)C(F)(F)OC(F)(F)C(=O)O | – | inactive
8 | FC(F)(F)C(F)(C(F)(F)F)C(F)(F)C(F)(F)CC1CO1 (centres undefined) | – | inactive
9 | O=C(O)C(F)(OC(F)(F)C(F)(F)C(F)(F)F)C(F)(F)F (centres undefined) | – | inactive
10 | O=C(O)C(F)(F)OC(F)(F)C(F)(F)OC(F)(F)F | – | inactive
11 | O=C(O)C=CC(F)(C(F)(F)F)C(F)(F)F | – | inactive
12 | NC(=O)C(F)(F)C(F)(F)F | – | inactive
13 | O=C(O)C(F)(F)C(F)(F)C(=O)O | – | inactive
14 | CC(O)C(F)(F)C(F)(F)F (centres undefined) | – | inactive
